Measurements published in PubChem BioAssay AID435000 (NMMLSC, 2010).
Some of the results follow. Active and inactive are the calls of the source.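 Rule for the calls: active = fluorescence response below 15%; inactive = the rest.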

assay: DHE quenching or ROS scavenging interference in aged yeast, artefact control for yeast caloric restriction mimetic project, S. cerevisiae BY4741, flow cytometry (AID 435000); conditions: at 10 µM, active compounds read low;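 note: percent of the mean fluorescence averaged over all compound wells on the plate; lower means stronger quenching of DHE signal or ROS scavenging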

Fluorescence response, inactive:
CC(C)(C)NC(=O)COc1ccc(CNc2ccc3[nH]c(=O)[nH]c3c2)cc1 94.4%
O=C(O)c1ccc(F)c(S(=O)(=O)Nc2ccccc2)c1 90.9%
CC(=O)NC1=NN(C(C)=O)C(C)(CCS(=O)(=O)c2ccc(Cl)c(Cl)c2)S1 (configuration not stated) 112%
COc1cc(-c2nnn(CC(=O)NCc3ccccc3)n2)cc(OC)c1OC 99.2%
O=C(Nc1cccc(Cl)c1Cl)c1ccccc1NC(=O)C1CC=CCC1C(=O)O (configuration not stated) 89.9%
COC(=O)CNC(=O)c1ccc(OC2CCN(C(=O)C3CC3)CC2)cc1 113%
O=C(CSc1ccc(-c2ccc(-n3cccn3)cc2)nn1)Nc1ccc([N+](=O)[O-])cc1 88.8%
Cc1ccc(-c2nnc(Nc3ccc(C(=O)N(C)C)cc3)c3ccccc23)cc1S(N)(=O)=O 113%
Cc1ccc(-c2nc(CS(=O)CC(=O)N3CCN(c4ncccn4)CC3)c(C)o2)cc1 (configuration not stated) 95.7%
CC(=O)C[C@@H](O)CC(=O)[C@H]1OC(=O)CCCCCCc2ccccc21 113%
NC(=S)Nc1c(Cl)cccc1Cl 97.4%
O=[N+]([O-])c1ccc2c(c1)Nc1nc3ccccc3nc1N2 92.7%
CSc1ncc(Cl)c(C(=O)Nc2cc(C)ccc2C)n1 95.1%
Cc1ccc(-c2nc(CSCC(=O)NC3CCN(Cc4ccccc4)CC3)c(C)o2)cc1 94.6%
Cc1cc2oc(C(=O)Nc3c(C)n(C)n(-c4ccccc4)c3=O)c(C)c2cc1Cl 95.3%
COc1ccc(NC(C)=O)cc1NC(=O)CN1CCN(c2ccccn2)CC1 96.8%
O=C(O)C1CCCN1S(=O)(=O)c1ccc(Br)cc1 (configuration not stated) 90.2%
Cc1ccc(NC(=O)Cn2nc(C)c3ccccc3c2=O)c(C)c1 110%
O=C(CSCc1ccccc1)Nc1ccccc1 111%
O=C(CN1CCN(c2ccccn2)CC1)Nc1ccc(Br)cc1 97%
Cn1c(Nc2ccccc2)cc(=O)n(C)c1=O 113%
COc1ccc(C)cc1S(=O)(=O)Nc1cccc(Cl)c1Cl 102%
